# Assay results taken from PubChem BioAssay AID686978 (National Center for Advancing Translational Sciences (NCATS), 2013).
# Out of some 420,000 compounds screened, about 64,000 (15%) were called active. Roughly 27% stayed inconclusive and do not appear here. Calls come from the whole dose curve; as a rule, active = well fitted inhibition curve with a large enough effect; inconclusive = small, poorly fitted or top-dose-only effect; inactive = flat fitted curve, though single readings scatter. The list is a sample of the results. Where a call stands in place of a potency, no number is given.
# Assay: qHTS for Inhibitors of human tyrosyl-DNA phosphodiesterase 1 (TDP1): qHTS in cells in absence of CPT; note: nearly all actives have a fitted effect of over 55% in size
# Conditions: DT40 Tdp1-/- hTDP1 cells, no CPT, ATP luminescence, 48 h; activity change, negative = growth inhibition: at 46.2 µM (top of the series)
# How it was run: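 A cellular qHTS used chicken DT40 cells lacking endogenous Tdp1 but carrying stably transfected human TDP1. Compounds were applied without camptothecin, and cell growth kinetics were judged by ATP-dependent luminescence after ≥48 hr.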
# Potency is the fitted concentration of half-maximal effect.
row,SMILES,Potency
1,CCCCN(CC)C(=O)c1ccc2c(c1)OCO2,inactive
2,O=C(NCc1ccccn1)c1cc(-c2ccccc2Cl)on1,inactive
3,COc1ccc(S(=O)(=O)Nc2c(C)n(C)n(-c3ccccc3)c2=O)cc1,inactive
4,O=C(Nc1ccccc1)N1CCN(Cc2ccccc2)CC1,inactive
5,COc1ccc(CCNC(=O)c2ccccc2-c2ccccc2C(=O)O)cc1OC,inactive
6,CC(=O)c1cccc(NC(=O)c2cc(C)nn2-c2ccccc2)c1,inactive
7,Cc1cccc(N(C(=O)Cn2nnc(-c3ccc(C)o3)n2)C(C(=O)NC2CCCC2)c2ccncc2)c1 (stereo unspecified),inactive
8,Cc1cc(NC(=O)CCC(=O)N(Cc2ccccc2)C(C(=O)NC2CCCC2)c2ccc(C)o2)no1 (stereo unspecified),inactive
9,COc1ccc(CCNC(=O)c2ccc3c(c2)sc2nc(-c4ccc(C)cc4)cn23)cc1OC,5.17 µM (active)
10,CC1(C)CC(=O)C(N=Nc2ccc(S(=O)(=O)N3CCCCCC3)cc2)=C(O)C1,inactive
11,CCOC(=O)c1[nH]c2ccc(OC)cc2c1NC(=O)N1CCOCC1,inactive
12,C=CCn1c(COc2ccccc2C)nnc1SCC(=O)O,inactive
13,COc1cc(C2NC(=O)NC(c3ccccc3)=C2C(C)=O)c(Br)cc1OCC(N)=O (stereo unspecified),inactive
14,CN1CCn2cnc(C(=O)NCC(=O)OC(C)(C)C)c2C1=O,inactive
15,Cc1cc(C)n(CCNC(=O)CC2C(=O)NCCN2Cc2ccc(C)o2)n1 (stereo unspecified),inactive
16,CSc1nnc2c(n1)OC(c1cn(C)c3ccccc13)N(C(C)=O)c1ccccc1-2 (stereo unspecified),inactive
17,Cn1nnnc1SCc1cc(=O)[nH]c2ccccc12,inactive
18,CN1CCN(S(=O)(=O)c2cccc(C(=O)Nc3sccc3C#N)c2)CC1,inactive
19,O=c1[nH]c(N2CCOCC2)nc2ccccc12,inactive
20,O=C(N/N=C/c1ccco1)c1ccc(C(=O)N/N=C/c2ccco2)o1,inactive
21,Cc1ccc(NC(=O)c2ccco2)cc1,inactive
22,COC(=O)CSC1=C(C#N)C(c2ccccc2OC)C(C(=O)OC)C(=O)N1 (stereo unspecified),inactive
23,COc1ccc(C(=O)NCc2nnc(SCC(=O)Nc3cccc(OC)c3)o2)cc1,inactive
24,COC(=O)[C@H]1[C@H]2C[C@H]3c4[nH]c5ccccc5c4CCN3C[C@@H]2CC[C@@H]1O,inactive
25,Nc1c(Cl)cc(-c2csc(N3CCCC3c3nc4cc(Cl)c(Cl)cc4n3CCOCCO)n2)cc1Cl (stereo unspecified),inactive
26,O=C(NC1CCCC1)C1CC(=O)N(c2ccc(F)cc2)C1 (stereo unspecified),inactive

row,SMILES,Potency
1,C=CCN(CC=C)C(=O)CN1C(=O)c2ccccc2C1=O,inactive
2,CN(C)c1ccc(-n2cccc2/C=N/n2cnnc2)cc1,inactive
3,CCCN=C1NC(=O)C(CC(=O)NCCc2ccc(OC)c(OC)c2)S1 (stereo unspecified),inactive
4,Cc1nn(Cc2ccccc2)c2c1C(c1ccccc1)C(C#N)=C(N)O2 (stereo unspecified),25.9 µM (active)
5,Cc1cc(C)c(C#N)c(SCC(=O)N(CC(C)C)C2CCS(=O)(=O)C2)n1 (stereo unspecified),inactive
6,Cc1cc(C)c(-c2c(O)c3ccccc3n(C)c2=O)c(C)c1,inactive
7,O=C(Cc1ccc(Cl)cc1)NC1CCS(=O)(=O)C1 (stereo unspecified),inactive
8,Cc1cc(NC(=O)Cn2nc(C(F)(F)F)c3c2CCCC3)no1,inactive
9,Cc1ccc(CNC(=O)c2ccc3c(c2)S(=O)(=O)c2ccccc2C3=O)cc1,inactive
10,CCOC(=O)Nc1ccc(NC(=O)OCC)cc1,inactive
11,O=S(=O)(NCC1CCCO1)c1ccc2ccccc2c1 (stereo unspecified),inactive
12,CCCCc1nnc(NC(=O)CSc2nc(C)cc(=O)[nH]2)s1,inactive
13,Cc1nc(COc2cccc(Cl)c2)sc1C(=O)/C=C/N(C)C,inactive
14,COC(=O)Cc1ccc(Oc2ncc(C(F)(F)F)cc2Cl)cc1,inactive
15,CCCCNC(=O)C1CCC(=O)N1CCc1ccccc1 (stereo unspecified),inactive
16,CCOC(=O)NC(C(F)(F)F)(C(F)(F)F)P(=O)(c1ccccc1)c1ccccc1,inactive
17,NC1=NC2(CCCCC2)N(c2ccc(F)cc2F)C(N)=N1,inactive
18,COCCNc1nc(-n2nc(C)cc2C)nc2sc3c(c12)CCCC3,5.17 µM (active)
19,COc1ccc(-n2ncc3c(N4CCCc5ccccc54)ncnc32)cc1,inactive
20,Cc1cc(S(=O)(=O)Nc2ccc(C(=O)NCC(c3ccco3)N3CCCC3)cc2)ccc1F (stereo unspecified),inactive
21,COc1ccc(-c2cc(-c3ccccc3)nc3c2COc2ccc(Cl)cc2-3)cc1,inactive
22,Cc1ccc(C(=O)N/C(=C\c2cn(C)c3ccccc23)C(=O)N2CCN(C)CC2)cc1,inactive
23,O=C1/C(=C\c2ccc([N+](=O)[O-])cc2)CS(=O)(=O)C/C1=C/c1ccc([N+](=O)[O-])cc1,0.0231 µM (active)
24,Nc1[nH]c(C(=O)c2ccccc2)c(-c2ccc(Br)cc2)c1C(=O)NC1CC1,inactive
25,COc1ccc(-c2nn(-c3ccccc3)cc2/C=N/Nc2ccccn2)cc1OC,5.8 µM (active)
26,COc1ccc(CCN2C(=O)c3[nH]nc(-c4ccccc4O)c3C2c2ccc(C)cc2)cc1OC (stereo unspecified),18.4 µM (active)

row,SMILES,Potency
1,CCCC(=O)NC(Nc1ccccc1OC)C(Cl)(Cl)Cl (stereo unspecified),inactive
2,COc1ccc(CCNC(=O)C(=O)NCC2OCCN2S(=O)(=O)c2ccc(F)cc2)cc1OC (stereo unspecified),inactive
3,COc1ccc(CCNC(=O)COC(=O)c2cc(=O)c3ccccc3o2)cc1,inactive
4,COc1ccc(OCC(=O)NCCS(=O)(=O)N2CCN(c3ccc(F)cc3)CC2)cc1,inactive
5,COc1cccc2cc(S(=O)(=O)c3ccc(C)cc3)/c(=N/NS(=O)(=O)c3ccc(C)cc3)oc12,inactive
6,O=C1OC(C(=O)Nc2cccc(Br)c2)Cc2ccccc21 (stereo unspecified),inactive
7,Cc1cccc(NC(=O)c2ccccc2NC(=O)C(C)(C)C)n1,inactive
8,CCn1c(SCc2ccc(C)cc2)nnc1-c1nn(-c2ccccc2)ccc1=O,inactive
9,Cc1ccc(-c2nnc(Nc3cccc(Br)c3)c3ccccc23)cc1S(=O)(=O)NCC1CCCO1 (stereo unspecified),11.6 µM (active)
10,Cc1cccc(-c2ncc(CN3CCC(CO)(CCCc4ccccc4)CC3)cn2)c1,23.1 µM (active)
11,O=C(NC(Cc1c[nH]c2ccccc12)C(=O)O)/C(=C/c1ccco1)NC(=O)c1ccccc1 (stereo unspecified),inactive
12,CCOc1ccc(NC(=S)N2CCC(NC(=O)c3ccccc3)CC2)cc1,inactive
13,CC(C)C(=O)NCc1cc(-c2ccc(Cl)cc2)no1,inactive
14,O=S1(=O)N=C(N(CCO)/N=C/c2ccccc2F)c2ccccc21,0.92 µM (active)
15,COc1cc(C(=O)Nc2ccc(-n3c(C)nc4ccccc4c3=O)cc2)cc(OC)c1OC,18.4 µM (active)
16,O=C(Nc1ccc(N2C(=O)c3cccc4cccc(c34)C2=O)cc1)c1ccc(N2CCCCC2)c([N+](=O)[O-])c1,7.31 µM (active)
17,COc1ccc(OCC(O)CNC(=O)Nc2ccc(Cl)cc2)cc1 (stereo unspecified),inactive
18,COc1cc(C(O)c2nc3ccccc3n2C)cc(OC)c1OC (stereo unspecified),18.4 µM (active)
19,CC(C)c1cc(Cn2c3ccccc3c(=O)n2C(C)Cn2cc(C3CC3)nn2)on1 (stereo unspecified),inactive
20,CCOc1ccc(Cn2nnc(C(=O)Nc3ccc(OC)cc3OC)c2N)cc1,inactive
21,COc1ccc(NC(=O)c2cccc3c2C(=O)N(CC2CCCO2)C3)cc1OC (stereo unspecified),23.1 µM (active)
22,Cc1ccc2nc(NC(=O)c3nc(SCc4ccccc4F)ncc3Cl)sc2c1,inactive
23,CC1(C(=O)NCc2ccccc2)CSCC(=O)N1CCCN1CCOCC1 (stereo unspecified),inactive
24,Cc1c(NC(=O)CSc2nnnn2-c2ccc(C(=O)O)cc2)c(=O)n(-c2ccccc2)n1C,inactive
25,CC(=O)Nc1ccc(NC(=O)C(C)OC(=O)C2CC(=O)N(CCc3ccccc3)C2)cc1 (stereo unspecified),inactive
26,CCN(CC)CCCNC(=O)Cn1cnc2sc(C)c(S(=O)(=O)N3CCN(c4ncccn4)CC3)c2c1=O,inactive

row,SMILES,Potency
1,CC(=O)c1ccc(S(=O)(=O)N2CCN(C(=O)/C=C/c3ccc4ccccc4n3)CC2)cc1,inactive
2,CCn1c(-c2ccncc2)n[nH]c1=S,inactive
3,O=C(CN1C(=O)c2ccc([N+](=O)[O-])cc2C1=O)Nc1nnc(C2CC2)s1,inactive
4,COc1cccc(NC(=O)COc2cc(C)cc3oc(=O)cc(C)c23)c1,inactive
5,Cc1cc(C)c2[nH]c(=O)c(CN(Cc3ccccc3)C(=S)NCCCN(C)C)cc2c1,16.4 µM (active)
6,CCOc1ccc(NC(=O)N2CCN(CC)CC2)cc1,inactive
7,CC(C)(C)NC(=O)Cn1cnc([N+](=O)[O-])n1,inactive
8,Cn1c(NCc2cccnc2)nc2cc(-c3ccc(F)cc3)sc2c1=O,inactive
9,CCN(CC)c1ccc(/C=N/NC(=O)CNC(=O)c2cccnc2)cc1,inactive
10,OCCC1CN(Cc2cnc(-c3ccccc3)s2)CCN1CCc1ccccc1 (stereo unspecified),8.2 µM (active)
11,COc1cc(OC)cc(-c2nc3ccccc3c(=O)n2NC(=O)c2cccnc2Cl)c1,inactive
12,COc1ccc(NC(=S)N2CCCC(CO)C2)c(OC)c1 (stereo unspecified),inactive
13,COCCc1nn2c(=O)cc(COC(=O)c3cc(OC)c(OC)c(OC)c3)nc2s1,inactive
14,Fc1ccc2[nH]c3c(N4CCSCC4)ncnc3c2c1,9.2 µM (active)
15,Cc1nnsc1C(=O)N/N=C/c1cccc(C(F)(F)F)c1,inactive
16,COc1cc(C(=O)Nc2ccc(OCc3cc(=O)n4cc(C)sc4n3)cc2)cc(OC)c1OC,inactive
17,Cc1cc(-c2ccnc(-n3ncc(C(=O)NC(C)(C)CO)c3C3CC3)n2)c(C)s1,23.1 µM (active)
18,O=C(CCNC(=O)c1ccc(Br)cc1)Nc1cccc(S(=O)(=O)N2CCCCC2)c1,18.4 µM (active)
19,COc1ccccc1CNC(=O)c1ccc(CS(=O)(=O)c2ccccc2)o1,inactive
20,COC(=O)c1ccc2nc(-c3cccc(Br)c3)c(Cc3ccccc3C(F)(F)F)n2c1,inactive
21,O=S(=O)(NCc1ccc2c(c1)OCO2)c1cccc2nsnc12,inactive
22,CCOc1ccc(C(=O)NC2CCN(S(=O)(=O)CC)CC2)cc1,inactive
23,Cc1cc(OCc2ccc(C(=O)Nc3ccc(C(=O)O)cc3)o2)ccc1Cl,inactive
